Source: PubChem BioAssay AID492947 (National Center for Advancing Translational Sciences (NCATS), 2010)
Screen size: about 330,000 compounds; about 80 (0.02%) were called active. The sample holds actives, similar compounds and a random draw of the others, so the mix is not that of the screen. The call rests on the fitted dose curve; in most records, active means well fitted activation curve with a large enough effect; inconclusive means small, poorly fitted or top-dose-only effect; inactive means flat fitted curve, though single readings scatter.

These molecules were tested against Beta-2 adrenergic receptor (Homo sapiens) (UniProt P07550) (assay: qHTS assay of beta-arrestin-biased ligands of beta2-adrenergic receptor). Conditions: beta-arrestin recruitment to beta2AR, cell-based reporter; series mostly up to 46.1 µM; activation: at the top concentration.
Beta-2 adrenergic receptor (Homo sapiens), sequence (P07550 whole entry, looked up): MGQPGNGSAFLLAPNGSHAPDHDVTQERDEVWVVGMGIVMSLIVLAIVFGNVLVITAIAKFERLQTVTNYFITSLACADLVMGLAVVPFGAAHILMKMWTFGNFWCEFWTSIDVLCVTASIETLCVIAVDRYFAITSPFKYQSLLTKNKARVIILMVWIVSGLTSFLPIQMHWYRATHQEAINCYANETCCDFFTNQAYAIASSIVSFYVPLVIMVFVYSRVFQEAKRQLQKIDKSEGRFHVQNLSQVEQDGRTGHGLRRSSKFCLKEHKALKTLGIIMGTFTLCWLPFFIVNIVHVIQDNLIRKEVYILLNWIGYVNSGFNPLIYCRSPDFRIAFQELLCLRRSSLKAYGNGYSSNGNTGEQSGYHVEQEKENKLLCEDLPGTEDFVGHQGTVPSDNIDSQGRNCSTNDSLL
Description: NIH Molecular Libraries Probe Production Network [MLPCN]
NIH Chemical Genomics Center [NCGC]
PI: Bryan Roth and Bob Lefkowitz
The concept of biased agonism is an emerging concept of molecular pharmacology which proposes that seven transmembrane receptors (7TMRs) or G protein-coupled receptors (GPCRs), exist in multiple signaling conformations and complexes and that ligands (either agonists or antagonists) can induce signaling biased responses for distinct signal transduction cascades.
Furthermore, accumulating evidence over the last decade has drawn attention to a novel function of beta-arrestins as signal transducers that scaffold various signaling molecules upon activation of 7TMRs. […] This beta-arrestin-biased signaling presumably leads to distinct physiological outcomes from those by G protein activation.
Additionally, the active receptor conformations which […] on this beta-arrestin signaling are likely different from those activating G protein signaling
The goal of this screening project will be to discover and optimize novel beta-arrestin-biased ligands for beta2-AR signaling. A luminescent cell-based assay for beta2-AR-mediated agonism, known as the Tango assay, has been validated in which ligand binding of a recombinant beta2-AR and subsequent recruitment of a recombinant beta-arrestin lead to the release of the transcriptional activator tTA, which upregulates transcription of a tTA-responsive luciferase gene. […] Compounds were screened as a concentration-titration series that ranged from 46 microM to 0.6 nM.
NCGC Assay Protocol Summary:
Tango cells were dispensed into white, solid, tissue-culture-treated 1536-well plates at 1500 cells/well in DMEM, containing 1% fetal bovine serum (FBS). Then, 23 nL of compounds or DMSO were delivered to each well using a pin tool. Plates were incubated at 37 degrees C, 5% CO2 for 18 hr. Then 2.5 uL luminescent substrate mix (in-house prepared: 150 mM Tris-Cl, pH 7.6, 3 mM MgCl2, 1% Triton X-100, 5 mM DTT, 0.5 mM CoA, 0.15 mM ATP, 0.44 mM D-luciferin, final concentrations) was added to each well. Plates were then incubated for 15 minutes at room temperature, and subsequently measured on a ViewLux plate reader for luminescent signal using a clear filter with a 10 second exposure and 2x binning. The %Activity was determined from the corrected luminescence values.
Concentration-response curves were fitted to the signals arising from the resulting luminescence. The concentration-effect curves were then classified based on curve quality (r2), response magnitude and degree of measured activity, and compounds were subsequently categorized based on their curve class.
Keywords: biased agonism, beta2-AR, beta-arrestin, GPCR, 7TMR, Tango, luminescence, MLSMR, MLPCN, NIH Roadmap, qHTS, NCGC
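Further: 0% = DMSO controls and full agonism = EC100 isoproterenol or metaproterenol; nearly all actives have a fitted effect of over 65% in size.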

activation, inactive:
CCOC(=O)N/N=C1\CC(C)S(=O)(=O)c2ccc(Cl)cc21 (centres undefined) 0.455%, Cc1ccc(NC(=S)NCCc2ccc(Cl)cc2)c(C)c1 -0.056%, COc1ccc(CS(=O)/C(Cl)=C(/Cl)C(=O)Nc2ccc(OC)nc2)cc1 (centres undefined) -0.108%, Cc1ccc(C2(C)NC(=O)N(CC(=O)N3CC(=O)Nc4ccccc43)C2=O)cc1 (centres undefined) -0.447%, Cc1ccccc1N1CCN(C2CCCN(C(=O)c3cn4c(C)cccc4n3)C2)CC1 (centres undefined) 0.177%, COC(=O)c1cccc(NC(=O)CN2CCC(NC(=O)c3cc(OC)c(OC)c(OC)c3)CC2)c1 -0.217%, CCc1ccc(-c2nc(SCC(=O)NC3CCCC3)n[nH]2)cc1 0.447%, O=S(=O)(Cc1ccccc1)c1nc2ccccc2n1Cc1ccccn1 -0.237%, CC(C)CCNC(=O)CN(C(=O)Cn1nnc(-c2ccc(F)cc2)n1)C1CCCC1 -0.252%, CC12C(=O)N(c3ccccc3)C(=O)C1C(c1ccccc1)N1CCCN12 (centres undefined) -0.468%, CC1CC1C(=O)OCC(=O)Nc1cccc(F)c1 (centres undefined) -0.288%, C[C@H]1COC(=O)[C@H](CC(=O)OC(C)(C)C)C/C=C\C[C@@H](CC(=O)N[C@H](CO)Cc2ccccc2)C(=O)N1 -0.195%, CCc1cccc(C)c1NC(=O)COC(=O)CC1CCCC1 -0.1%, NC1=NC2(CCCCC2)N(c2ccc(F)cc2F)C(N)=N1 0.0396%, COc1cc(C)c(C(C)C)cc1S(=O)(=O)n1ccnc1 0.444%, Cc1cccc(C(=O)NNC(=O)CSc2nnc(C(C)C)n2C)c1 0.405%, CCOc1ccc(C(C)=O)cc1COC(=O)c1cnc(Cl)c(Cl)c1 0.0917%, O=C(CCNC(=O)c1ccccc1Cl)NN=Cc1ccco1 -1.11%, Cc1ccsc1C(=O)OCC(=O)NCCc1ccccc1 -0.289%, COc1nc(N=C(N)N)nc2c(C)cccc12 -0.842%, O=C(O)c1cccnc1Sc1ncnc2sc3c(c12)CCC3 -0.363%, NC(=O)c1ccsc1NC(=O)COC(=O)Cc1n[nH]c(=O)c2ccccc12 -0.009%, Cn1c(SCC(=O)N2CCCC2)nnc1-c1cccs1 0.281%, CCCOc1ccc(C2=CSC3=NCCN23)cc1Cl 0.319%, COc1ccc(C(C)=O)cc1CN1C(=O)NC2(CCCCC2C)C1=O (centres undefined) -0.794%, O=C(Nc1ccccc1F)C1C2C=CC3(O2)C1C(=O)N(c1cccnc1)C3C(=O)NC1CCCCC1 (centres undefined) -0.119%, COC(=O)C(C)n1cnc2c(nnn2-c2ccc(F)cc2)c1=O (centres undefined) -1.45%, CCSc1nc2c(c(=O)[nH]1)C(c1cccnc1)C(C(=O)OC(C)C)=C(C)N2 (centres undefined) 2.44%, CCn1c(CC(=O)Nc2ccc(C)cc2)nnc1SCC(=O)Nc1nc(C)cs1 -1.04%, COC(=O)c1sc(SC)c(S(=O)(=O)C(C)C)c1N/N=C(\C#N)S(=O)(=O)c1ccccn1 -0.888%, C=CCN(c1ccccc1C(=O)NCC(=O)OCC)S(=O)(=O)c1ccc(C)cc1 -0.554%, COc1cccc(N(CC(=O)NC2CCCC2)C(=O)CCCC(=O)Nc2ccccn2)c1 -0.143%, COC(=O)c1sc(NC(=O)COC(=O)C2CCC2)c(C(=O)OC)c1C -0.283%, O=C1CSc2ccc(S(=O)(=O)NCc3ccccc3)cc2N1 0.128%, COc1ccc(OC)c(CNC(=O)c2cc(=O)[nH]c3ccc(S(=O)(=O)N4CCCC4)cc23)c1 0.0882%, COc1ccc2c(-c3ccccc3)cc(SCC(=O)N(C)C3CCS(=O)(=O)C3)nc2c1 (centres undefined) -1.89%, Nc1ccc(Nc2cc(O)c3ncccc3c2)cc1 -0.411%, COc1ccc(OC)c(NC(=O)c2sc3nc(C)cc(C)c3c2N)c1 0.456%, C/C(=N\NC(=O)c1cc2c(s1)CCC(C)C2)c1cccnc1 (centres undefined) -0.278%, Cc1ccc(S(=O)(=O)N2CCN(C(=O)CCC(=O)NC3CCCc4ccccc43)CC2)cc1 (centres undefined) -0.327%, C/C=C/C(=O)Nc1nnc(C(C)C)s1 0.101%, Cc1c(Cl)cccc1NC(=O)NCc1ccc(C)n1C 0.368%, CCO[C@H]1OC(C(=O)N2CCCCCCC2)=C[C@@H](c2ccc(C(F)(F)F)cc2)[C@@H]1CCCO -0.332%, CCCOC1CCCN(C(=O)c2cc(COc3cncc(Cl)c3)on2)C1 (centres undefined) 0.0549%, Cc1cccc(N(C(=O)Cn2nnc(-c3ccc(C)o3)n2)C(C(=O)NC2CCCC2)c2ccncc2)c1 (centres undefined) -1.02%, COc1ccc(S(=O)(=O)N(C)CC(=O)N2CCCC2)cc1Cl -0.204%, C[C@H](CO)N1C[C@H](C)[C@@H](CN(C)C(=O)Nc2ccc3c(c2)OCO3)Oc2c(cccc2N(C)C)C1=O -0.0114%, O=S(=O)(NC1CCCCC1)c1ccc(F)c2ccccc12 -0.345%, Cc1nc2ccc(NC(=O)C3CCCCC3)cc2s1 -0.228%
